Compound activity deposited in PubChem BioAssay by National Center for Advancing Translational Sciences (NCATS).
Only some compounds are listed: those with a hit (about 12% of all), similar ones and a draw of the others.
Sfp PPTase inh: inhibitors of Bacillus subtilis Sfp phosphopantetheinyl transferase. 310,000 tested, 3.5% active. AID 1490. Biochemical Sfp PPTase activity, qHTS. Potency, µM, for inactives: largest response in the series, negative = inhibition, most hits filed as inhibitors;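 note: the enzyme is Sfp with the accession as filed and its product quenches rhodamine fluorescence; 0% = enzyme reaction without inhibitor and -100% = no enzyme wells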
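Fluorescence-quenching assay with 15 nM Sfp, 5 uM rhodamine-CoA and 12.5 uM BHQ-2-labelled ybbR peptide in pH 7.6 Hepes/MgCl2 buffer. Enzyme was pre-incubated with compound for 15 min at room temperature. Rate was taken from the 30-min fluorescence change (525/598 nm).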
L3MBTL1 block: blocks human L3MBTL1; 230,000 tested, 0.66% active; AlphaScreen L3MBTL1–H3K9me1 peptide binding; Potency, µM (highest dose often 57.1 µM), inactives show top-dose activity, negative = inhibition, usual class: inhibitors; note: % is set by controls: 0 for no effect and ±100 for the full control effect; nearly all actives have a fitted effect of over 60% in size
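L3MBTL1 (50 nM) pre-complexed 30 min with biotinylated H3(1-15)K9me1 peptide (75 nM), then compounds added for 30 min at room temperature; AlphaScreen streptavidin donor/nickel chelate acceptor beads (10 ug/mL final) read after 30 min dark incubation.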
BAZ2B inh: blocks human BAZ2B; Q9UIF8; AlphaScreen BAZ2B-H3K14Ac peptide displacement; Potency, µM (highest dose often 114 µM), without a hit: at the highest dose activity change, negative = inhibition, most hits filed as inhibitors; 360,000 tested, 4.4% active; note: % is set by controls: 0 for no effect and ±100 for the full control effect; nearly all actives have a fitted effect of over 60% in size
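BAZ2B (50 nM) with biotin-H3(5-23)K14Ac peptide (50 nM) in PBS pH 7.4, 0.01% Tween-20, preformed 30 min, then compound 30 min at room temperature; top concentration 110uM. AlphaScreen streptavidin donor/nickel chelate acceptor beads (10 ug/mL final), 20 min dark, signal read.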
G9a block: blocks human histone lysine methyltransferase G9a | Q96KQ7 | G9a H3K9 monomethylation, AlphaScreen, 2 h | Potency, µM (series often up to 102 µM), for inactives: top-dose activity, negative = inhibition, hits mostly inhibitors | 350,000 tested, 8.8% active | AID 504332; note: % is set by controls: 0 for no effect and ±100 for the full control effect; nearly all actives have a fitted effect of over 75% in size
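Step 1: enzyme (final 20 nM) with compound, 15 min RT. Step 2: substrate peptide 500 nM and SAM 20 uM, 2 h RT. Step 3: anti-H3K9me1 antibody and AlphaScreen beads, 10 min, then plate read.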
JMJD2A Tudor: inhibitors of human JMJD2A Tudor domain; AlphaScreen JMJD2A-Tudor / H3K4me3 peptide binding; Potency, µM (top dose mostly 114 µM), without a hit: at the top dose activity change, negative = inhibition, most hits filed as inhibitors; 390,000 tested, 4.4% active; AID 504339; note: % is set by controls: 0 for no effect and ±100 for the full control effect; nearly all actives have a fitted effect of over 50% in size
Target sequence (O75164 whole entry, looked up, the tested form may be a part): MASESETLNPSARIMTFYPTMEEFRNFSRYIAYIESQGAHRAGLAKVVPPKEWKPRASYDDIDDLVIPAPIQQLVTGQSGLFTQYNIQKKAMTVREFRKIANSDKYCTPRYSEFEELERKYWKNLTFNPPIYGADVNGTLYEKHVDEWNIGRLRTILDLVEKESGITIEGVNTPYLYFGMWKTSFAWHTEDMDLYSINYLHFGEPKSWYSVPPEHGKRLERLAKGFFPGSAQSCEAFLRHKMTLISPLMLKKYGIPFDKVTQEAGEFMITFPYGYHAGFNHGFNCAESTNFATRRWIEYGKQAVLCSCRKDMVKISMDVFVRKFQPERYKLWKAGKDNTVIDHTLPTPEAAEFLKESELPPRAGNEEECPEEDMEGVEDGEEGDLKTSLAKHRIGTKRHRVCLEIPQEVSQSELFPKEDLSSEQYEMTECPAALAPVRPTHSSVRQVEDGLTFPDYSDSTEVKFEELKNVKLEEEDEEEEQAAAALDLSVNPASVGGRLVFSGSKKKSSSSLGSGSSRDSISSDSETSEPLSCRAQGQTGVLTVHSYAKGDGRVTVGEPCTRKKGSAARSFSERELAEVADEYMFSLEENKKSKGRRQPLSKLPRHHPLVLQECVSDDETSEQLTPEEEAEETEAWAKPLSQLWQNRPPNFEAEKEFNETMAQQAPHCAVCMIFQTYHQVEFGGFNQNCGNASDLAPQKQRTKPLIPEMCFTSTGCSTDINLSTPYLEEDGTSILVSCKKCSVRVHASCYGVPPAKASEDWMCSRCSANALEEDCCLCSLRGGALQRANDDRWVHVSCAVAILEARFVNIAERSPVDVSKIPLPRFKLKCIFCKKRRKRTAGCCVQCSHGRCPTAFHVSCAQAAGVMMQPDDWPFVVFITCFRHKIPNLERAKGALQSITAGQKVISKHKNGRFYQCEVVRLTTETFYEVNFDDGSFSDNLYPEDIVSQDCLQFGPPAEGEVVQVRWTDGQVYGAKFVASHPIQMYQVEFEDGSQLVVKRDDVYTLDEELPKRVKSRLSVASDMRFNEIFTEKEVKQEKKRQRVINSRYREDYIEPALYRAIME
HP1b chromo inh: inhibitors of HP1-beta chromodomain binding to methylated histone tails | AlphaScreen HP1-beta / biotin-H3K9me3 peptide binding | AID 540317 | 390,000 tested, 0.56% active | Potency, µM (top dose mostly 114 µM), without a hit: top-dose activity change, negative = inhibition, hits mostly inhibitors; note: nearly all actives have a fitted effect of over 70% in size
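Compound inhibition of the preformed complex between 50 nM HP1-beta and 50 nM biotinylated H3K9me3 peptide was read by AlphaScreen. Buffer was PBS pH 7.4 with 0.01% Tween-20. Incubations ran 30 min at room temperature, with 10 ug/mL donor/acceptor beads.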
* = called active by the depositor; i = inactive; ? = inconclusive; · = no result shown; [ ] = remark or other dose. Calls come from the whole dose curve; as a rule, active = well fitted curve in the direction sought with a large enough effect; inconclusive = small, poorly fitted or top-dose-only effect, or another doubt; inactive = no such curve, though single readings can be large; an effect the other way counts as inactive or inconclusive. Potency is the fitted concentration of half-maximal effect.

SMILES	Sfp PPTase inh	L3MBTL1 block	BAZ2B inh	G9a block	JMJD2A Tudor	HP1b chromo inh
C=CCNC(=O)CC1Nc2c3ccccc3nc(=S)n2C1=O (stereo not drawn)	?	2%	-22%	35µM*	0%	46%
Cc1ccc2onc(CC(=O)Nc3cc(F)ccc3F)c2c1	·	·	2%	?	4%	46%
Cc1ccc(CN2C(=O)C(O)(c3c(C)[nH]c4ccccc34)c3ccccc32)cc1 (stereo not drawn)	·	·	45µM*	?	?	?
CCn1c(-c2ccc(Cl)cc2)n[nH]c1=S	2%	·	3%	1.3µM*	5µM*	-3%
CC(Nc1ccc(-c2nc(-c3ccncc3)no2)cc1[N+](=O)[O-])c1ccccc1 (stereo not drawn)	·	·	1%	-21%[59 µM]	-5%	14%
CCOC(=O)C1(C)C=C(Nc2ccc(C(=O)O)cc2)C(=O)N1c1ccc(C(=O)O)cc1 (stereo not drawn)	·	·	-1%	-39%[59 µM]	-15%	26%
O=c1[nH]c(N/N=C/c2ccccc2Br)nnc1-c1ccccc1	50µM*	4%	-11%	-7%[59 µM]	-9%	24%
CC(=O)Nc1ccc2nc(CN3CCN(CC(C)C)C(CCO)C3)ccc2c1 (stereo not drawn)	8%	0%	-17%	-6%	-6%	25%
COC(=O)C(NS(N)(=O)=O)C(C)C (stereo not drawn)	8%	·	·	·	-12%	35%
COc1ccc(Cl)cc1S(=O)(=O)n1nnc2ccccc21	13%	12%	?	50µM*	-31%	25%
O=S(=O)(c1ccccc1)c1nnn2c1nc(NCc1ccccc1)c1cc(Cl)ccc12	·	·	11%	1%[59 µM]	-11%	16%
CN1c2ccc(Cl)cc2-c2nc(SCC(=O)NCc3ccc(F)cc3)ncc2S1(=O)=O	·	·	30%	10%[59 µM]	-13%	49%
Cc1ccc(-c2csc3nc(C)n(-n4cccc4)c(=O)c23)o1	56µM*	1%	·	?	0%	47%
Cc1ccc(Cl)cc1N1CCN(C(=O)c2cc3c(-c4ccccc4F)nn(C)c3s2)CC1	·	·	·	-2%[59 µM]	-16%	26%
COc1ccc(-c2nc3c4ccccc4n(CC(=O)N4CCN(c5ccccc5OC)CC4)c(=O)n3n2)cc1	·	·	-1%	-2%[59 µM]	-9%	-5%
Cc1ccc2c(=O)cc(C(=O)Nc3nnc(CC(C)C)s3)oc2c1C	·	·	-2%	-28%[59 µM]	-22%	49%
CC(C)c1cc(Nc2cccc(O)c2)cc(C(C)C)c1O	22µM*	-6%	32µM*	?	·	·
CCCNC(=O)c1cc2n(n1)CCCN(Cc1ccc(F)cc1)C2=O	·	·	-2%	0%[59 µM]	-13%	15%
COC(=O)CCC(=O)Nc1sc(C)c(C)c1C(N)=O	14µM*	2%	-15%	2.8µM*	?	?
COc1ccc(/C(C)=N\Nc2nc(-c3ccccc3)cc(=O)[nH]2)cc1	-4%	13%	11%	8.9µM*	?	23%
COCCn1nnnc1C(c1cc2cc(C)ccc2[nH]c1=O)N1CCN(C2CCCCC2)CC1 (stereo not drawn)	-3%	·	2%	-27%[0.0925 µM]	-5%	26%
COc1ccc(-c2cc(C(=O)Nc3c(C(=O)c4ccc(C)cc4)oc4ccccc34)no2)cc1	·	·	1%	0%[59 µM]	-7%	14%
CC1CC(C)(C)NC(=S)N1CC(=O)NCc1ccccc1Cl (stereo not drawn)	7%	10%	7%	?	3%	38%
COc1ccc(-c2cc(=S)ss2)cc1	2%	·	·	?	·	·
Cc1ccc(C)c(NC(=O)C(Cc2ccccc2)N2Cc3ccccc3C2=O)c1 (stereo not drawn)	·	·	1%	-21%[59 µM]	-12%	30%
SMILES	Sfp PPTase inh	L3MBTL1 block	BAZ2B inh	G9a block	JMJD2A Tudor	HP1b chromo inh
O=C(CN1CCN(c2ccccc2F)CC1)c1ccc(O)c(O)c1	?	·	-16%	32µM*	-20%	62%
COc1ccc(-c2nc3c4ccccc4n(CC(=O)Nc4cc(F)ccc4F)c(=O)n3n2)cc1	·	·	-7%	-16%[59 µM]	-15%	25%
CCc1ccc(NC(=O)CSc2nc3c([nH]c4ccccc43)c(=O)n2C)cc1	·	·	3%	8%[59 µM]	-9%	26%[57 µM]
O=C(OCc1ccc(Br)cc1)c1cnc(Cl)c(Cl)c1	-11%	·	404%	i	71µM*	464%
C/C(=N\Nc1ccc(S(=O)(=O)Nc2ccccc2)cc1[N+](=O)[O-])c1ccc(N2CCOCC2)cc1	7%	-3%	?	?	?	?
CC(C)n1c(=S)[nH]c2cc(Cl)ccc21	79µM*	-23%	?	10µM*	?	11%
CCOc1ccc(NC(=S)N(CCN2CCOCC2)Cc2ccc3c(c2)CCCN3CC)cc1	0%	·	11µM*	28µM*	35µM*	?
CCN(CC)C(=O)c1sc2c(c1C)c(=O)n(Cc1ccccc1)c(=O)n2Cc1c(C)cc(C)cc1C	·	·	-16%	-5%[59 µM]	-15%	27%
COc1cc(C(=O)N2CCC(N3CCCCCC3)CC2)cc(OC)c1OC	·	·	·	·	7.1µM*	?
O=C(Nc1nnc2n1CCS2)c1ccc(Br)o1	56µM*	·	20µM*	1.8µM*	20µM*	29%
CCC1=NN(C(=O)c2ccc(C)cc2)C(O)(c2ccc(Br)cc2)C1 (stereo not drawn)	13%	-13%	?	23%[59 µM]	-32%	14%
Cc1cc(OCC(=O)Nc2cc(-c3nc4ccccc4[nH]3)ccc2C)ccc1Cl	·	·	-33%	13%[59 µM]	-21%	34%
CCOc1ccc(NC(=O)CCc2c(C)nc3c(-c4ccccc4)c(C)nn3c2C)cc1	·	·	-2%	-36%[59 µM]	-13%	27%
CCOc1ccc(N(CC)S(=O)(=O)N2CCCC(C(=O)Nc3ccc(OC)c(OC)c3)C2)cc1 (stereo not drawn)	·	·	?	-40%[59 µM]	-27%	?
CCCOc1ccc(Br)cc1-c1cc(-c2ccc(Cl)cc2)[nH]c1-c1ccncc1	39%	·	·	·	·	·
Cc1ccc(NC(=O)CN2C(=O)S/C(=C\c3ccc(-c4cccc(C(=O)O)c4C)o3)C2=O)cc1C	45µM*	-4%	16µM*	18µM*	18µM*	35µM*
COc1ccc(C(=O)Nc2ccccc2C(=O)NCc2cccnc2)cc1OC	17%	·	-15%	71µM*	-10%	39%
COC(=O)C1=C(C(=O)OC)[C@@H]2Nc3ccccc3[C@@]23C[C@@H](C(=O)OC)N(S(=O)(=O)c2c(C)noc2C)C3=N1	4%	·	·	·	·	·
Cc1ccc(Cl)cc1NC(=O)Nc1nnc(N2CCCC(C)C2)s1 (stereo not drawn)	·	·	30%	-4%[59 µM]	-1%	49%
